# Assay results reported in PubChem BioAssay (NCI).
# This is part of a sample that, as a whole, favours compounds with a hit. Of some 83,000 tested, about 20% had one in any assay.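 Single-concentration screen, 48 h exposure, 96-well plates. Endpoint: percent growth. Below 10 = active.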 Active and inactive are the calls of the source.
# System: SW-620 colon
# Assay: NCI-60 one-dose screen, 48 h (100 = growth as untreated, 0 = no growth, -100 = all killed)
# Details: 10 µM unless noted
row,Structure (SMILES),growth
1,CC(C)c1ccc(/C=N/N=C(N)N)cc1,36.2% (inactive)
2,C=C(C)[C@@H]1CC[C@]2(C(N)=O)CC[C@]3(C)[C@H](CC[C@@H]4[C@@]5(C)CC[C@H](O)C(C)(C)[C@@H]5CC[C@]43C)[C@@H]12,-4.49% [100 µM] (active)
3,CC1(C)CC[C@]2(C(=O)O)CC[C@]3(C)C(=CC[C@@H]4[C@@]5(C)C/C(=C/c6cccnc6)[C@H](O)C(C)(C)[C@@H]5CC[C@]43C)[C@@H]2C1,13.3% [100 µM] (inactive)
4,C#CCNC(=O)CC[C@]1(C)[C@H]2CC[C@@H]3[C@@H]([C@@](C)(O)CCC=C(C)C)CC[C@@]3(C)[C@]2(C)CC[C@H]1C(=C)C,-14.1% [100 µM] (active)
5,CCOC(=O)c1nn(C2CCCCO2)c2ccc(NC(=O)CSc3nc4ccccc4c(=O)[nH]3)cc12 (stereo not given),105% (inactive)
6,O=C(Nc1ccc(Oc2ccc(F)cc2)c(Cl)c1)c1cccnn1,94.1% (inactive)
7,CC(=O)n1cc(C=O)c2ccccc21,102% (inactive)

# System: MCF7 breast
# Assay: as above
# Details: 10 µM unless noted
row,Structure (SMILES),growth
1,CC(=O)CC(=O)SC1=NCCS1,108% (inactive)
2,CCCCCCCCCCCCCCNC(=O)Nc1ccc(Cl)c(Cl)c1,30% (inactive)
3,O=S(=O)(NCc1ccccc1)c1ncnc2nc[nH]c12,98.1% (inactive)
4,Cc1cc(-c2ccc(N=Nc3c(S(=O)(=O)O)cc4cc(S(=O)(=O)O)cc(N)c4c3O)c(C)c2)ccc1N=Nc1cc(S(=O)(=O)O)c2ccccc2c1O,92.2% (inactive)
5,CC1=C/C(=C(\c2cc(C)c(O)c(C(=O)O)c2)c2c(Cl)cccc2Cl)C=C(C(=O)O)C1=O,92.7% (inactive)
6,O=C(Nc1ccccc1)Nc1ccc(C(=O)/C=C/c2ccc(N3CCCC3)cc2)cc1,66% (inactive)
7,CC(C)(C)c1cc(C(=O)Nc2ccc(C(=O)NCCN)cc2)cc(C(C)(C)C)c1,3.31% (active)
8,C[C@@H]1C[C@H]2C(=O)O[C@@H](C)[C@H](NC(=O)[C@H](Cc3cc(F)cc(F)c3)NC(=O)Nc3ccc(Cl)cc3F)C(=O)N3C[C@H](O)C[C@H]3C(=O)N3CCN(C)C[C@H]3C(=O)N[C@@H](C)C(=O)N2C1,23% (inactive)
9,C=C(C)[C@@H]1CC[C@]2(COC(=O)c3ccccc3C(=O)O)CC[C@]3(C)[C@H](CC[C@@H]4[C@@]5(C)CC[C@H](OC(=O)c6ccccc6C(=O)O)C(C)(C)[C@@H]5CC[C@]43C)[C@@H]12,48.6% [100 µM] (inactive)
10,C[C@H]1[C@H](C)CC[C@]2(C(=O)N3CCN(C)CC3)CC[C@]3(C)C(=CC[C@@H]4[C@@]5(C)C/C(=C/c6ccco6)C(=O)C(C)(C)[C@@H]5CC[C@]43C)[C@H]12,23.9% [100 µM] (inactive)
11,CCN(CC)CCCC(C)Nc1c2ccc(C)cc2nc2ccc(OC)cc12 (stereo not given),4.31% (active)
12,C#C[C@]1(O)CC[C@H]2[C@@H]3CC=C4c5nc(N)sc5CC[C@]4(C)[C@H]3CC[C@@]21C,75.2% (inactive)
13,COc1cc(C)cc2oc3oc(=O)c(-c4nc5ccccc5s4)cc3c(=O)c12,84.7% (inactive)
14,COC(=O)[C@]12CCC(C)(C)C[C@H]1C1=CC[C@@H]3[C@@]4(C)C/C(=C/c5cccnc5)C(=O)C(C)(C)[C@@H]4CC[C@@]3(C)[C@]1(C)CC2,-65.1% [100 µM] (active)
15,O=C(Nc1cccc(C2=NCCN2)c1)c1cccc(C(=O)Nc2cccc(C3=NCCN3)c2)c1,88.4% (inactive)
16,CCOc1cc(NC(=O)c2ccccc2)c(OCC)cc1N,108% (inactive)
17,CC1(C)CC[C@]2(C(=O)OC(=O)[C@]34CCC(C)(C)C[C@@H]3C3=CC[C@@H]5[C@@]6(C)CCC(=O)C(C)(C)[C@@H]6CC[C@@]5(C)[C@]3(C)CC4)CC[C@]3(C)C(=CC[C@@H]4[C@@]5(C)CCC(=O)C(C)(C)[C@@H]5CC[C@]43C)[C@H]2C1,51.8% [100 µM] (inactive)
18,CCCc1cc2cc(-n3nc(C)c4c3CC(C)(C)CC4=O)cc(NC3CCSCC3)c2c(=O)[nH]1,36.5% (inactive)
19,CC(=O)OC[C@]12CC[C@@H]([C@@H](C)C(N)=O)[C@@H]1[C@H]1CC[C@@H]3[C@@]4(C)CC[C@H](OC(C)=O)C(C)(C)[C@@H]4CC[C@@]3(C)[C@]1(C)CC2,-45.6% [100 µM] (active)

row,Structure (SMILES),growth
1,O=C(N/N=C/c1ccc([N+](=O)[O-])cc1)c1ccc(Br)o1,71.2% (inactive)
2,O=[N+]([O-])c1ccc(O)c(-c2nc3ccccc3s2)c1,81% (inactive)
3,COc1cccc(-c2[nH]c(=S)ncc2C(=O)c2ccccc2)c1,69.8% (inactive)
4,COc1ccc2nc3c(cc2c1)C(=O)CC(C(F)(F)F)C3 (stereo not given),83.1% (inactive)
5,CCN(CC)CCCOc1ccc2c(c1)O/C(=C\c1cccc(OC)c1)C2=O,72.8% (inactive)
6,CCc1cccc(Cl)c1,99.4% (inactive)
7,CCCCCN(CCCCC)CCCCCCCCN1CCCc2ccccc21,101% (inactive)
8,COc1ccc2c(c1)c(-c1noc(C(=O)c3cn(C)c4ncc(Br)cc34)n1)cn2C,79.9% (inactive)
9,NS(=O)(=O)c1ccc(CCN2C(=O)/C(=C\c3ccccc3)C=C2c2ccc(Cl)cc2)cc1,81.2% (inactive)
10,Cc1ncc(C(=O)Nc2ccc(CN3CCN(C)CC3)c(C(F)(F)F)c2)cc1C#Cc1c(N)ncc2ccc(C#N)cc12,29.5% (inactive)
11,CCCCN(CCCC)CC(O)c1ccc(OCc2ccccc2)c2ccccc12 (stereo not given),95.7% (inactive)
12,CC[C@]12C=CCN3CC[C@@]4(c5ccc(OC)cc5N(C)[C@H]4[C@@](O)(C(=O)OC)[C@@H]1OC(=O)CCC(=O)O[C@H]1CC[C@H]4[C@@H]5CCC6=CC(=O)CC[C@@H]6[C@H]5CC[C@]14C)[C@@H]32,11.7% [100 µM] (inactive)
13,CC(C)c1ccc(/C=N/N=C(N)N)cc1,8.1% (active)
14,C=C(C)[C@@H]1CC[C@]2(C(N)=O)CC[C@]3(C)[C@H](CC[C@@H]4[C@@]5(C)CC[C@H](O)C(C)(C)[C@@H]5CC[C@]43C)[C@@H]12,-12.5% [100 µM] (active)
15,CC1(C)CC[C@]2(C(=O)O)CC[C@]3(C)C(=CC[C@@H]4[C@@]5(C)C/C(=C/c6cccnc6)[C@H](O)C(C)(C)[C@@H]5CC[C@]43C)[C@@H]2C1,3.95% [100 µM] (active)
16,C#CCNC(=O)CC[C@]1(C)[C@H]2CC[C@@H]3[C@@H]([C@@](C)(O)CCC=C(C)C)CC[C@@]3(C)[C@]2(C)CC[C@H]1C(=C)C,30.5% [100 µM] (inactive)
17,CCOC(=O)c1nn(C2CCCCO2)c2ccc(NC(=O)CSc3nc4ccccc4c(=O)[nH]3)cc12 (stereo not given),92.1% (inactive)
18,O=C(Nc1ccc(Oc2ccc(F)cc2)c(Cl)c1)c1cccnn1,65.3% (inactive)
19,CC(=O)n1cc(C=O)c2ccccc21,94.8% (inactive)
